Experiments:
Experiment in all cases: PBM binding z-score (relative to random genomic background probes); higher = stronger binding; sequences stand for … in GC…GCGATTGACAGCGTAGAATGAAGG
[1] = tested on: FXR:RXRa (NR concentration 270 nM, RXRa partner concentration 90 nM)
Method in brief: (§1)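 Custom Agilent 4×180K protein-binding microarrays carried double-stranded probes, each with a 34-nt variable region. These regions held direct-repeat seeds, single-nucleotide variants, half-site ablations and random human genomic background sequences. Ligand-free nuclear receptor dimers were incubated on the arrays for 1 h, antibodies against each partner (one per run) detected binding, and scanned fluorescence was regression-normalized. Binding z-scores take the random background probes as reference.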

[2] = tested on: LXRa:RXRa (NR concentration 270 nM, RXRa partner concentration 90 nM)
Method in brief: as §1

[3] = tested on: LXRa homodimer (NR concentration 270 nM)
Method in brief: as §1

[4] = tested on: LXRb:RXRa (NR concentration 270 nM, RXRa partner concentration 90 nM)
Method in brief: as §1

[5] = tested on: LXRb homodimer (NR concentration 270 nM)
Method in brief: as §1

[6] = tested on: PPARa:RXRa (NR concentration 270 nM, RXRa partner concentration 90 nM)
Method in brief: as §1

[7] = tested on: PPARg:RXRa (NR concentration 180 nM, RXRa partner concentration 90 nM)
Method in brief: as §1

[8] = tested on: PPARg:RXRa 270nM:90nM, anti-RXR (NR concentration 270 nM, RXRa partner concentration 90 nM)
Method in brief: as §1

[9] = tested on: PPARg:RXRa 30nM:10nM, anti-RXR (NR concentration 30 nM, RXRa partner concentration 10 nM)
Method in brief: as §1

[10] = tested on: PPARg:RXRa 90nM:30nM, anti-RXR (NR concentration 90 nM, RXRa partner concentration 30 nM)
Method in brief: as §1

[11] = tested on: PPARg:RXRa DBDmut IVT, anti-RXR (DBD mutation: RXRa K156A/R161A, NR concentration 270 nM, RXRa partner concentration 90 nM)
Method in brief: as §1

[12] = tested on: PPARg:RXRa IVT, anti-PPARg (NR concentration 270 nM, RXRa partner concentration 90 nM)
Method in brief: as §1

[13] = tested on: PPARg DBDmut:RXRa IVT, anti-PPARg (DBD mutation: PPARg1 K132A/R137A, NR concentration 270 nM, RXRa partner concentration 90 nM)
Method in brief: as §1

[14] = tested on: PPARg DBDmut IVT, anti-PPARg (DBD mutation: PPARg1 K132A/R137A, NR concentration 270 nM)
Method in brief: as §1

[15] = tested on: PPARg homodimer (NR concentration 180 nM)
Method in brief: as §1

[16] = tested on: PXR:RXRa (NR concentration 270 nM, RXRa partner concentration 90 nM)
Method in brief: as §1

[17] = tested on: PXR homodimer (NR concentration 270 nM)
Method in brief: as §1

[18] = tested on: RARa:RXR (NR concentration 270 nM, RXRa partner concentration 90 nM)
Method in brief: as §1

[19] = tested on: RARa homodimer (NR concentration 270 nM)
Method in brief: as §1

[20] = tested on: RARb:RXRa (NR concentration 270 nM, RXRa partner concentration 90 nM)
Method in brief: as §1

Row | Sequence | PBM binding z-score [1] | PBM binding z-score [2] | PBM binding z-score [3] | PBM binding z-score [4] | PBM binding z-score [5] | PBM binding z-score [6] | PBM binding z-score [7] | PBM binding z-score [8] | PBM binding z-score [9] | PBM binding z-score [10] | PBM binding z-score [11] | PBM binding z-score [12] | PBM binding z-score [13] | PBM binding z-score [14] | PBM binding z-score [15] | PBM binding z-score [16] | PBM binding z-score [17] | PBM binding z-score [18] | PBM binding z-score [19] | PBM binding z-score [20]
1 | AGAATGATGTTACCAAAGATCAGGGAAACGCTTG | -0.399 | 0.968 | -0.229 | -0.18 | -0.38 | -0.0184 | 0.652 | 0.26 | 0.0901 | 0.313 | -0.0632 | 0.0152 | 0.508 | 0.116 | -0.153 | -0.39 | -0.411 | 0.018 | 0.147 | -0.129
2 | CGAACTAGATCAGAACAGGACAGTGAAGGATGAT | -0.267 | -0.369 | -0.16 | -0.794 | -0.0768 | -0.51 | 0.886 | -0.506 | 0.112 | -0.125 | 0.901 | 0.144 | 0.0731 | 0.309 | 0.437 | -0.412 | 0.0691 | -0.383 | 0.626 | -0.179
3 | ATCTCTAGGTAAACAAGTTCAGTGAATGCCGAAC | 0.431 | 1.06 | 1.16 | 0.55 | 0.583 | 1.04 | 0.677 | 0.774 | 0.448 | 0.709 | 2.47 | 2.16 | 1.52 | 1.13 | 1.19 | 1.47 | 2.08 | 0.521 | 1.04 | 1.05
4 | ACTAGCAGGCTAAGGGTCACTCAAGATTAGTCCG | 2.37 | 2.99 | -0.0624 | 2.72 | -0.651 | 4.35 | 6.55 | 6.82 | 6.03 | 7.57 | 0.414 | 3.12 | 0.0604 | -0.126 | 1.94 | 3.45 | -0.319 | 4.56 | 0.291 | 3.47
5 | GCGACTGGGGCACCAGCAGGTTACCATAACTTAA | -0.545 | -0.382 | -0.495 | 0.0821 | -1.41 | 1.05 | 1.55 | 1.44 | -0.582 | 0.564 | 4.23 | 4.22 | -0.601 | -0.596 | -0.202 | 0.0556 | -0.64 | 0.555 | -0.588 | 1.05
6 | CCGACTGGGGCATAAGGGTACCATAAGCCAGCCC | -0.549 | -0.376 | -0.527 | -0.624 | -1.67 | 0.305 | 1.3 | 1.35 | -0.296 | 1.18 | 1.55 | 1.97 | -1.37 | -1.11 | -0.201 | -0.472 | -0.387 | -0.246 | -0.606 | 0.641
7 | CTCGAAAGGTCGGTTCAGGTGAGTATACGGATAA | 2.48 | 1.92 | 0.307 | 1.74 | 0.00585 | 2.86 | 0.546 | 1.36 | 0.0497 | 0.769 | 0.179 | 0.896 | 0.489 | 0.134 | 0.753 | 2.53 | 0.887 | 2.11 | 0.864 | 2.96
8 | CCTTACGGGTCAACGTTATAGCACGGGTGGTACG | 4.79 | 3.47 | -0.0163 | 2.99 | -0.125 | 4.99 | 4.45 | 4.48 | 1.52 | 3.43 | 2 | 3.53 | 0.108 | -0.133 | 1.79 | 3.18 | -0.188 | 3.99 | 0.25 | 4.13
9 | GCATATAGGTAATACAAGATGAAAGTCCGATTGT | 0.0179 | -0.186 | -0.106 | -0.218 | -0.326 | 0.682 | 1.32 | 0.766 | 0.378 | 0.376 | 4.04 | 2.21 | 1.01 | 1.1 | 0.319 | 0.0663 | 0.0386 | 0.202 | 0.786 | -0.216
10 | GCGACTGGGGCATCAGCAGATTACCATAACTTAA | -0.359 | -0.612 | -0.401 | 0.0496 | -0.549 | 0.511 | 1.02 | 0.488 | -0.24 | 0.0962 | 4 | 2.69 | 0.0111 | -0.326 | -0.0673 | -0.385 | -0.328 | -0.267 | 0.336 | 0.39
11 | GCTGCTAGGTCAGGTTGGTCAGCTTACGGGTACG | 1.11 | 0.781 | -0.122 | 0.397 | -0.0807 | 1.07 | 0.483 | 0.904 | -0.57 | 0.294 | 2.99 | 1.96 | -0.781 | -0.52 | 0.591 | 0.193 | -0.264 | 0.655 | -0.341 | 3.31
12 | CGGCCTAGGTCAGGGCCAGTATAGGAGGAACGTT | 1.39 | 0.731 | -0.463 | 0.402 | -1.29 | 1.83 | 0.691 | 0.462 | -0.446 | 0.244 | 0.747 | 1.22 | -2.1 | -2.32 | -0.013 | 0.223 | -0.954 | 0.858 | -0.476 | 3.17
13 | TTACCAAGGTGAGCTGAGGTCGTTTATCCAACTC | 2.17 | 1.37 | -0.142 | 0.978 | -0.227 | 1.61 | -0.0022 | 0.829 | -0.0958 | 0.644 | 0.956 | 1.9 | -0.2 | -0.389 | -0.278 | 4.87 | 0.621 | 1.58 | -1.08 | 1.53
14 | TTACCAAGGTGAAGGTGGTTGATCCCTCTGTAGA | 0.468 | 0.457 | -0.29 | 0.0076 | -0.769 | 1.41 | 0.605 | 1.37 | 0.889 | 1.13 | 1.73 | 2.52 | -0.348 | -0.272 | 0.43 | 0.325 | -0.346 | 0.45 | -0.245 | 1.37
15 | AGAACGAGGGCAATGAGTTTATAGCACGGGTGGC | 0.163 | 0.317 | -0.472 | -0.145 | -0.322 | 1.25 | 1.55 | 0.876 | 0.119 | 0.36 | 3.6 | 2.75 | 0.304 | -0.00705 | -0.116 | 4.31 | 12.1 | 0.403 | -0.186 | 2.44

From the supplement of paper PMC6555819
